The text below walks through data of publication PMC5540273 (PLoS ONE, 2017).

Among the test systems are ANKK1; AURKA; AURKB; AURKC; AXL.
What all share (settings): concentration: 1 μM, replicates: in singlicate; n = 1
In another test the test system is T1, AMPK-alpha1.
T1 construct: gene PRKAA1

For a further test, the system named is T2, AMPK-alpha2.
T2 construct: gene PRKAA2

In a further test the test system is T3, ARK5.
T3 construct: gene NUAK1

Another test concerns T4, ASK1.
T4 construct: gene MAP3K5

In a further test the test system is T5, ASK2.
T5 construct: gene MAP3K6

Each structure is given as a SMILES string.
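Also: KINOMEscan kinase panel screen.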

Take `CS(=O)(=O)Cc1ccc(Nc2nccc(-c3c(-c4cccc(NC(=O)C5CCCCC5)c4)nn4ncccc34)n2)cc1` [GSK350559]: the “%Inh” value is listed as 2% in the test with AMPK-alpha1; 2% with AMPK-alpha2; 0% with ANKK1; 0% with ARK5; 0% in the test with ASK1; 34% in the test on ASK2. Moreover, the “%Inh” value in the test with AURKA was found to be 9%; with AURKB it was 15%; in the test with AURKC, 49%; in the test with AXL, 18%.
With `Cc1ccc(NC(=O)Nc2ccccc2F)cc1-c1ccc(C(=O)Nc2ccncc2)cc1` [GSK1398477], the “%Inh” value in the test on AMPK-alpha1 amounted to 7%; in the test with AMPK-alpha2, 23%; in the test on ANKK1, 0%; in the test on ARK5 it was 8%; in the test on ASK1 it was 12%; in the test with ASK2, 21%. Besides, the “%Inh” value in the test with AURKA came to 0%; in the test with AURKB, 0%; in the test on AURKC it was 27%; in the test with AXL, 25%.
Turning to `Cc1c(Cn2c3ccccc3n3c(=O)cc(N4CCOCC4)nc23)cccc1C(F)(F)F` [GSK2306394], the “%Inh” value with AMPK-alpha1 is recorded as 0%; with AMPK-alpha2, 0%; with ANKK1, 0%; with ARK5, 8%; with ASK1 it was 0%; in the test with ASK2 it was 8%. Further, the “%Inh” value in the test with AURKA was 0%; with AURKB, 9%; in the test with AURKC, 14%; in the test with AXL, 5%.
With `COc1cc2ncnc(Nc3cccc(Br)c3)c2cc1OC.Cl` [GI230329], the “%Inh” value stood at 0% in the test with AMPK-alpha1; 0% in the test on AMPK-alpha2; 8% in the test on ANKK1; 17% in the test with ARK5; 0% in the test with ASK1; 6% in the test on ASK2. The “%Inh” value came to 6% with AURKA, 0% with AURKB, 6% with AURKC and 10% in the test with AXL.
Regarding `COc1ccc(Nc2nccc(N3CCC(NC(=O)C(C)c4ccc(Cl)cc4)C3)n2)cc1` (stereo not drawn) [GSK1379735], the “%Inh” value in the test on AMPK-alpha1 was 0%; in the test on AMPK-alpha2, 21%; in the test on ANKK1, 0%; in the test on ARK5 it was 22%; in the test on ASK1 it was 10%; in the test with ASK2, 4%. For the same compound, the “%Inh” value in the test on AURKA turned out to be 0%; in the test with AURKB, 24%; in the test on AURKC, 49%; with AXL, 16%.
For `Cc1nccc(-c2c(-c3ccc(F)cc3)ncn2CCCN2CCOCC2)n1.Cl` [SB-282975], the “%Inh” value was 0% with AMPK-alpha1; 0% in the test with AMPK-alpha2; 33% with ANKK1; 0% with ARK5; 7% in the test with ASK1; 20% in the test on ASK2. Moreover, the “%Inh” value in the test with AURKA was found to be 8%; with AURKB it was 14%; in the test on AURKC, 34%; with AXL it was 0%.
For `Cc1cccc2c(-c3ccncn3)c(-c3ccc(F)cc3)nn12` [GW515532], the “%Inh” value in the test with AMPK-alpha1 is 3%; in the test on AMPK-alpha2, 16%; in the test with ANKK1, 0%; in the test with ARK5, 0%; with ASK1 it was 0%; with ASK2, 0%. Besides, the “%Inh” value in the test on AURKA was determined as 0%; in the test on AURKB it was 0%; in the test with AURKC it was 18%; in the test with AXL, 10%.
Consider `c1ccc(-c2ccnc3[nH]ccc23)cc1` [SB-693578], for which the “%Inh” value in the test with AMPK-alpha1 came to 0%; with AMPK-alpha2 it was 0%; with ANKK1, 0%; in the test with ARK5 it was 20%; in the test on ASK1, 2%; in the test on ASK2, 19%. The “%Inh” value was 17% in the test with AURKA, 41% in the test with AURKB, 0% with AURKC and 0% in the test on AXL.
Regarding `COc1cccc(CNC(=O)NC2CCN(c3ccnc(Nc4ccc(F)cc4)n3)C2)c1` (stereo not drawn) [GSK1379723], the “%Inh” value in the test with AMPK-alpha1 was 0%; in the test with AMPK-alpha2, 12%; in the test with ANKK1, 0%; in the test with ARK5 it was 24%; in the test with ASK1, 0%; in the test with ASK2, 9%. Also, the “%Inh” value in the test with AURKA was found to be 11%; with AURKB, 37%; in the test on AURKC, 49%; with AXL it was 6%.
